In PubChem BioAssay (Tox21) one finds Potency data, which are given here for 21 compounds.

Several values for one entry are separate records, joined by “and”; a condition that tells them apart may be missing. Equal entries are not always repeated. Results filed as inconclusive are left out. Where a structure was tested more than once in an assay, its records may differ in their call. Activity calls are given as the source filed them. Unless noted, calls follow the shape of the dose curve; as a rule, active = well fitted curve in the direction sought with a large enough effect in the repeat runs; inconclusive = weak or mixed curves; inactive = no such curve, though single readings can be large; an effect the other way counts as inactive or inconclusive.

A short description of assay [1]: qHTS assay to identify small molecule antagonists of the glucocorticoid receptor (GR) signaling pathway - cell viability counter screen (AID 720693). Also: nearly all actives have a fitted effect of over 55% in size. Also: potency is read from the fitted curve at half-maximal effect.
The nature of assay [2]: qHTS assay for identifying genotoxic compounds that show differential cytotoxicity against isogenic chicken DT40 cell lines with known DNA damage response pathways - wild type cell line (AID 743012). Also: nearly all actives have a fitted effect of over 60% in size. Also: potency is read from the fitted curve at half-maximal effect. In a few lines:
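Cytotoxicity in repair-proficient parental chicken DT40 cells serves as the comparator for Rad54/Ku70- and Rev3-deficient lines. Cells were exposed to compounds for 40 h at 37 C/5% CO2, and ATP-based luminescence (CellTiter-Glo) measured viability.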

Assay [3] can be described thus: qHTS assay for identifying genotoxic compounds that show differential cytotoxicity against isogenic chicken DT40 cell lines with known DNA damage response pathways - Rev3 mutant cell line (AID 743014). Also: nearly all actives have a fitted effect of over 55% in size. Also: potency is read from the fitted curve at half-maximal effect.
Assay [4] in a line: qHTS assay for identifying genotoxic compounds that show differential cytotoxicity against isogenic chicken DT40 cell lines with known DNA damage response pathways - Rad54/Ku70 mutant cell line (AID 743015). Also: nearly all actives have a fitted effect of over 60% in size. Also: potency is read from the fitted curve at half-maximal effect.
Assay [5] in a line: qHTS assay to identify small molecule antagonists of the androgen receptor (AR) signaling pathway - cell viability counter screen (AID 743033; also: nearly all actives have a fitted effect of over 45% in size; also: potency is read from the fitted curve at half-maximal effect).
Assay [6] can be described thus: qHTS assay to identify small molecule antagonists of the androgen receptor (AR) signaling pathway using the MDA cell line - cell viability counter screen (AID 743041; also: nearly all actives have a fitted effect of over 45% in size; also: potency is read from the fitted curve at half-maximal effect). A digest of the protocol:
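qHTS viability read-out; MDA-kb2 AR-luc; R1881-stimulated; 16 h exposure at 37C, 0% CO2; CellTiter-Fluor, 30 min; fluorescence intensity.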

Assay [7] addresses Androgen receptor (Homo sapiens) (UniProt P10275). The assay is described as follows: qHTS assay to identify small molecule antagonists of the androgen receptor (AR) signaling pathway using the MDA cell line (AID 743042; also: nearly all actives have a fitted effect of over 55% in size; also: potency is read from the fitted curve at half-maximal effect). In a few lines:
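MDA-kb2 cells (human breast carcinoma, stably carrying an MMTV-luciferase reporter responsive to AR and GR) were plated at 3,000 cells/well and preincubated 5 hr at 37C, then given compound plus R1881 agonist for 16 h. ONE-Glo luminescence was read.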

The target is the same in assay [8]. The assay is described as follows: qHTS assay to identify small molecule antagonists of the androgen receptor (AR) signaling pathway (AID 743035; active = well fitted inhibition curve with a large enough effect in the signal ratio in the repeat runs, not every such curve was filed as active; the % refers to the signal ratio; also: potency is read from the fitted curve at half-maximal effect). In a few lines: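 Steps: seed AR-UAS-bla GripTite HEK293 cells, incubate 4 h at 37C; pin in test compound, then add agonist R1881; incubate 16 h at 37C; add LiveBLAzer B/G FRET substrate, 2 h at room temperature; read fluorescence.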

Assay [9] shares this target. The assay is described as follows: qHTS assay to identify small molecule agonists of the androgen receptor (AR) signaling pathway (AID 743036; active = well fitted activation curve with a large enough effect in the signal ratio in the repeat runs, with a control signal flat, not every such curve was filed as active; the % refers to the signal ratio). In a few lines:
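Fluorescence from a beta-lactamase FRET substrate served as read-out in AR-UAS-bla GripTite HEK293 cells. Cells were treated with DMSO-dissolved compounds for 16 h at 37C, then with LiveBLAzer B/G substrate for 2 h at room temperature.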

The target is the same in assay [10]. Briefly: qHTS assay to identify small molecule agonists of the androgen receptor (AR) signaling pathway using the MDA cell line (AID 743040; also: nearly all actives have a fitted effect of over 20% in size; also: potency is read from the fitted curve at half-maximal effect). In a few lines: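 Agonist activity is measured as luciferase luminescence in human MDA-kb2 cells whose MMTV reporter responds to both AR and GR. Compounds in DMSO incubate 16 h at 37C, 0% CO2, and ONE-Glo is read after 30 min.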

Chain of Androgen receptor (Homo sapiens) (P10275 whole entry, looked up): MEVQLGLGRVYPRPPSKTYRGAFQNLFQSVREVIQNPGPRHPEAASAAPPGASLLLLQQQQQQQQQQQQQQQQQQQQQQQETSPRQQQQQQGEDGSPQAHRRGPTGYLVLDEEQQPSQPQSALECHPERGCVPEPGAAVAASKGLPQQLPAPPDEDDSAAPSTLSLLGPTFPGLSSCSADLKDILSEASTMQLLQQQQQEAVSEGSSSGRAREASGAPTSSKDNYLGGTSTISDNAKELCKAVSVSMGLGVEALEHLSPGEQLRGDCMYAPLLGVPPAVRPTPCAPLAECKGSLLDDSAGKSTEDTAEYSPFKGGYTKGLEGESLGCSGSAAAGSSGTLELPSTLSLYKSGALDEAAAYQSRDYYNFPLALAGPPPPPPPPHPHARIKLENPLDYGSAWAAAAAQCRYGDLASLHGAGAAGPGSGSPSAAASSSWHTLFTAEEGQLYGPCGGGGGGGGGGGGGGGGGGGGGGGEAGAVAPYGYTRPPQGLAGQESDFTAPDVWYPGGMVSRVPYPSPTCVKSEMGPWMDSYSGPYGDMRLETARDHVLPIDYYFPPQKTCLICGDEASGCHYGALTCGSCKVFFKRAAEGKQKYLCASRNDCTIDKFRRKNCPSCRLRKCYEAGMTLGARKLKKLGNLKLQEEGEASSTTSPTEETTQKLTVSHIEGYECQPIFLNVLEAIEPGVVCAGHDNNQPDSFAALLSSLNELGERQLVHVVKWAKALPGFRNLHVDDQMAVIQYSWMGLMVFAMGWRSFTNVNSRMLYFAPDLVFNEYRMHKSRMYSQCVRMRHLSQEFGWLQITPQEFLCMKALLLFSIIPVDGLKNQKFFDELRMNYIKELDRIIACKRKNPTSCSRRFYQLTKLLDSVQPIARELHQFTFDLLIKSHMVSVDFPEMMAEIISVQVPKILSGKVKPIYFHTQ

As to `CC(C)Cc1ccc([C@H](C)C(=O)O)cc1`, the Potency result in assay [1], in assay [2], in [3], in assay [4], in [5] and in assay [6] was “inactive” in each case.
For the compound `CC[C@@H](C)[C@H](N)C(=O)O`, the Potency entry in [1], in assay [2], in assay [3], in assay [4], in [5] and in assay [6] was “inactive” each time.
On to `Nc1nc(/C(=C/CC(=O)O)C(=O)N[C@@H]2C(=O)N3C(C(=O)O)=CCS[C@H]23)cs1`, for which the Potency result in assay [1], in assay [2], in assay [3], in [4], in assay [5] and in assay [6] was “inactive” in each case.
As for `COc1ccc(/C=N/NC(=O)c2ccncc2)c(C(=O)O)c1OC`, the Potency entry in assay [1], in assay [2], in assay [3], in assay [4], in assay [5] and in assay [6] was “inactive” in each case.
On to `CNC(=O)OCc1cccc(COC(=O)NC)n1`, for which the Potency result in assay [1], in assay [2], in assay [3], in [4], in [5] and in [6] was “inactive” each time.
Regarding `COc1cc([C@@H]2c3cc4c(cc3[C@@H](O[C@@H]3O[C@@H]5CO[C@@H](C)O[C@H]5[C@H](O)[C@H]3O)[C@H]3COC(=O)[C@H]23)OCO4)cc(OC)c1O`, the Potency result in [1] and in assay [6] was “inactive” each time. Besides, the Potency in [2] was 531 nM (active) and 340 nM (active); in assay [3], 473 nM (active) and 107 nM (active); in assay [4], 53.1 nM (active) and 15.2 nM (active).
In the case of `NCC[C@H](O)C(=O)N[C@@H]1C[C@H](N)[C@@H](O[C@H]2O[C@H](CN)CC[C@H]2N)[C@H](O)[C@H]1O[C@H]1O[C@H](CO)[C@@H](O)[C@H](N)[C@H]1O`, the Potency result in assay [1], in assay [2], in [3], in [4], in assay [5] and in [6] was “inactive” each time.
For the compound `COc1cc(/C=C/C(=O)CC(=O)/C=C/c2ccc(O)c(OC)c2)ccc1O`, the Potency entry in assay [1] and in [6] was “inactive” throughout. Besides, the Potency in assay [2] is 8.41 µM (active) and 21.1 µM (active) and 17.3 µM (active); in [3], 11.9 µM (active) and 12.3 µM (active); in assay [4], 10.6 µM (active) and 26.6 µM (active) and 10.9 µM (active); in assay [5] it was “inactive and 43.9 µM (active)”; in assay [7], 26.6 µM (active) and inactive and 13.8 µM (active).
`Cc1cccc(C)c1NC(=O)C1CCCCN1C` (stereo not given): the Potency entry in assay [1], in assay [2], in [3], in assay [4] and in [6] was “inactive” in each case.
Regarding `NC[C@@H]1CC[C@@H](N)[C@@H](O[C@H]2[C@H](O)[C@@H](O[C@H]3O[C@H](CO)[C@@H](O)[C@H](N)[C@H]3O)[C@H](N)C[C@@H]2N)O1`, the Potency result in assay [1], in [2], in assay [3], in assay [4], in assay [8] and in assay [9] was “inactive” throughout. The Potency entry in [6] and in assay [7] was “inactive” each time. Besides, in [10], the Potency is 29.8 µM (active).
For the compound `COC(=O)[C@H]1[C@H]2C[C@H]3c4[nH]c5ccccc5c4CCN3C[C@H]2CC[C@@H]1O`, the Potency entry in assay [1], in assay [2], in assay [3], in [4], in assay [5] and in [6] was “inactive” throughout.
For the compound `CC12CCC(C1)C(C)(C)C2=O` (stereo not given), the Potency result in assay [1], in assay [2], in [3], in assay [4], in assay [8] and in assay [9] was “inactive” each time. For the same compound, the Potency entry in assay [10], in assay [6] and in assay [7] was “inactive” each time.
`O=C1OC(=O)c2cc(-c3ccc4c(c3)C(=O)OC4=O)ccc21`: the Potency entry in [1] and in [6] was “inactive” throughout. For the same compound, the values for the Potency in assay [2], in [3] and in [4] were 17.2 µM (active), 54500 nM (active) and 54500 nM (active), respectively.
In the case of `COC(=O)C[C@](O)(CCCC(C)(C)O)C(=O)O[C@@H]1C(OC)=CC23CCCN2CCc2cc4c(cc2[C@H]13)OCO4` (stereo not given in full), the Potency in [1] is 1.2 µM (active) and 1.07 µM (active); in assay [2], 29.8 nM (active) and 23.7 nM (active); in [3], 21.1 nM (active) and 26.6 nM (active); in assay [4], 23.7 nM (active); in assay [8], 75.6 nM (active) and 67.4 nM (active); in [6], 0.0531 µM (active). Further, the Potency in [7] is 21.1 nM (active). In addition, the Potency result in assay [10] was “inactive”.
With `CCCCCCOC(=O)c1cccnc1`, the Potency result in [1], in assay [2], in assay [3], in assay [4], in assay [5] and in [6] was “inactive” throughout.
With `CC(=O)[C@]1(O)Cc2c(O)c3c(c(O)c2[C@@H](O[C@H]2C[C@H](N)[C@H](O)[C@H](C)O2)C1)C(=O)c1ccccc1C3=O`, the Potency in assay [1] is 3.01 µM (active); in assay [2] it was 0.0211 µM (active); in assay [3] it was 21.1 nM (active); in assay [4] it was 3.3 nM (active); in [8] it was 3.38 µM (active); in [6], 15 µM (active). For the same compound, the Potency in [7] is 422 nM (active).
For the compound `CSCCC(N)C(=O)O` (stereo not given), the Potency entry in assay [1], in assay [2], in assay [3], in assay [4] and in assay [6] was “inactive” each time.
Take `CCN(CC)CCOC[C@H]1O[C@@H](O)[C@H](OCCN(CC)CC)[C@@H](O)[C@@H]1O`: the Potency result in [1], in [2], in assay [3], in assay [4], in assay [5] and in assay [6] was “inactive” in each case.
With `COc1cc2c(cc1O)CCN[C@]21CS[C@@H]2c3c(OC(C)=O)c(C)c4c(c3[C@H](COC1=O)N1[C@@H]2[C@H]2c3c(cc(C)c(OC)c3O)C[C@@H]([C@@H]1O)N2C)OCO4`, the Potency in assay [1] was 60.1 nM (active) and 17.4 nM (active); in assay [2], 0.9 nM (active) and 2.4 nM (active); in [3], 48.6 nM (active); in assay [4], 0.1 nM (active). For the same compound, the Potency result in assay [6] is “inactive”.
In the case of `O=c1[nH]c(=O)n([C@H]2C[C@H](O)[C@@H](CO)O2)cc1/C=C/Br`, the Potency result in assay [1], in assay [2], in [3], in assay [4], in assay [5] and in [6] was “inactive” throughout.
For the compound `NS(=O)(=O)c1cc(Cl)c(Cl)c(S(N)(=O)=O)c1`, the Potency result in assay [1], in assay [2], in assay [3], in [4] and in [6] was “inactive” throughout.
